The list is not random: actives were taken first. Their share in the collection is about 3.6%.
IMPase Li inh – membrane-permeable IMPase blocker, potentiated with lithium; AID 1457; Potency, µM (top dose mostly 59.4 µM), without a hit: at the highest dose activity, negative = IMPase inhibition, usual class: inhibitors; 210,000 tested, 0.35% active; CHO-M1 cells, IP1 TR-FRET (IP-One), carbachol + lithium;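 note: IP1 builds up when IMPase is blocked and the TR-FRET signal falls; plate controls were basal vehicle for no effect and high inhibitor control for full effect; nearly all actives have a fitted effect of over 50% in size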
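CHO cells stably expressing M1 receptor (2000/well) were cultured 16–30 h, then exposed to compounds with a small lithium addition for 30 min at 37C. IP1 was measured by TR-FRET competition; AC50 from Hill fits.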
KDM4E inh – JMJD2E (human) inhibition; B2RXH2; JMJD2E catalytic domain, FDH-coupled NADH fluorescence (FDH is formaldehyde dehydrogenase); Potency, µM (series often up to 57.1 µM), without a hit: top-dose activity change, negative = inhibition, actives largely listed as inhibitors; 230,000 tested, 1.6% active; AID 2147; active = well fitted inhibition curve with a large enough effect, not every such curve was filed as active; inconclusive = small, poorly fitted or top-dose-only effect, or another doubt; inactive = no such curve, though single readings can be large or run the other way;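 note: 0% = wells with enzyme and -100% = buffer wells without enzyme; nearly all actives have a fitted effect of over 50% in size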
Epigenetic derep – epigenetic control regulation, reporter derepression; murine LDR cells, GFP reporter derepression, 30 h; Potency, µM (doses to about 53.9 µM), for the others: top-dose GFP activation, most hits filed as activators; 280,000 tested, 0.2% active; AID 1865; note: % of control where 0% means no effect; nearly all actives have a fitted effect of over 60% in size
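Readout is the number of GFP-expressing murine LDR cells, counted by cytometry following washing. Cells were treated with compound for 30 h at 37 C; the stably integrated CMV-GFP locus is normally silent.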
NPSR antagonist – antagonists of human neuropeptide S receptor cAMP signaling | 220,000 tested, 1% active | Q6W5P4 | Potency, µM (top dose mostly 38.3 µM), for the others: at the top dose activity change, negative = inhibition, actives largely listed as inhibitors | CHO-NPSR cells, cAMP TR-FRET, antagonist mode; note: % is set by controls: 0 for no effect and ±100 for the full control effect; nearly all actives have a fitted effect of over 50% in size
KAT2A inh – GCN5L2 (KAT2A) acetyltransferase inhibition; GCN5L2 HAT assay, ThioGlo1 CoA-SH fluorescence; Potency, µM (doses to about 58.9 µM), for the others: top-dose activity change, negative = inhibition, most hits filed as inhibitors; 390,000 tested, 0.21% active; note: % is set by controls: 0 for no effect and ±100 for the full control effect
Target sequence (Q92830 whole entry, looked up): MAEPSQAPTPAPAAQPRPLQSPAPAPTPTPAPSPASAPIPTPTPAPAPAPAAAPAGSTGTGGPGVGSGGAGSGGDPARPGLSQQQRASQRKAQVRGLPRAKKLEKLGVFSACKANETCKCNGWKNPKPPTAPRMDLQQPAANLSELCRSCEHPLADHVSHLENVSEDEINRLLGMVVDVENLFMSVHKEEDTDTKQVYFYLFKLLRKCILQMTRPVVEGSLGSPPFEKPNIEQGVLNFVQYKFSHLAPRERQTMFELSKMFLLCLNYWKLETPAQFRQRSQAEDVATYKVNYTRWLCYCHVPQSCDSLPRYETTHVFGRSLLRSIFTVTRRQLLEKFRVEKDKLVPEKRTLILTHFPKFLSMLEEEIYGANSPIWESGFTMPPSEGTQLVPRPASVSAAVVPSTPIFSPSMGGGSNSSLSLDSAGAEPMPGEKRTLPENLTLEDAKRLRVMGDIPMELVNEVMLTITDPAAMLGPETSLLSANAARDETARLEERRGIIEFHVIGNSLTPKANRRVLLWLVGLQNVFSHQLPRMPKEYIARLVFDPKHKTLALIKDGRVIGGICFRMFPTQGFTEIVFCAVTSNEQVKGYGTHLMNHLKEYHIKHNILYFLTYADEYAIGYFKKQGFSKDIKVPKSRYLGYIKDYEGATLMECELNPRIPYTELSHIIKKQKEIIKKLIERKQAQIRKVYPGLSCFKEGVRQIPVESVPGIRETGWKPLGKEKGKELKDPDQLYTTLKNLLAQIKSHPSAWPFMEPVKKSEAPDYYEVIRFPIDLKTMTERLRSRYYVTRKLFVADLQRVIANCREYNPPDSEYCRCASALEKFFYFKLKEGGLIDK
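GCN5L2 (20 nM) in 50mM HEPES pH 7.5, 0.1mM EDTA, 0.01% Tween-20 preincubated 15 min with compounds at room temperature. Reaction started with H3(1-25) 75uM, acetyl-CoA 70uM, ThioGlo1 50uM; CoA-thiol fluorescence (Ex340/Em540) read at 0 and 20 min.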
Sfp inh – blocks B. subtilis Sfp PPTase activity | Q9F4F7 | Biochemical Sfp PPTase activity, qHTS | Potency, µM, for inactives: largest response in the series, negative = inhibition, hits mostly inhibitors | 310,000 tested, 3.5% active | AID 1490;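 note: the enzyme is Sfp with the accession as filed and its product quenches rhodamine fluorescence; 0% = enzyme reaction without inhibitor and -100% = no enzyme wells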
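With Hepes-Na pH 7.6 buffer containing 10 mM MgCl2, Sfp (15 nM) modified BHQ-2-YbbR (12.5 uM) using rhodamine-CoA (5 uM). Two reads 30 minutes apart at 525/598 nm yielded each well's rate.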
Starred values were filed as active, the others as inactive; ? = inconclusive; . = no result given; ! = repeats disagree; [ ] = remark or other dose. Unless noted, calls come from the whole dose curve; as a rule, active = well fitted curve in the direction sought with a large enough effect; inconclusive = small, poorly fitted or top-dose-only effect, or another doubt; inactive = no such curve, though single readings can be large; an effect the other way counts as inactive or inconclusive. Potency is the fitted concentration of half-maximal effect.

SMILES	IMPase Li inh	KDM4E inh	Epigenetic derep	NPSR antagonist	KAT2A inh	Sfp inh
CO[C@H]1/C=C/O[C@@]2(C)Oc3c(C)c(O)c4c(O)c(c(/C=N/N5CCN(C)CC5)c(O)c4c3C2=O)NC(=O)/C(C)=C\C=C\[C@H](C)[C@H](O)[C@@H](C)[C@@H](O)[C@@H](C)[C@H](OC(C)=O)[C@@H]1C	27%	.	1%	.	-10%	-24%
Cc1ccc(NS(=O)(=O)c2cccc(C(=O)NCC3(N(C)C)CCCCC3)c2)cc1	1%	4%	-1%	10µM*	-4%	-17%
CCn1cc(C(=O)N2CCN(c3cccc(Cl)c3)CC2)c(=O)c2cc(S(=O)(=O)N3CCC(C)CC3)ccc21	.	.	1%	.	-14%	.
NC1=C(O)C(=O)C(c2ccccc2)O1 (stereo unspecified)	.	16µM*	4%	-15%	2%	-8%
CC(=O)Nc1c(O)c2ccccc2[nH]c1=O	4%	?	0%	-12%	-7%	18µM*
C=CCNC(=O)/C(=C/c1ccco1)NC(=O)c1ccc(Br)o1	3%	-22%	-6%	-20%[46.1 µM]	0%	10µM*
CCOC(=O)c1ccc(NC(=O)C2Cc3ccccc3C(=O)O2)cc1 (stereo unspecified)	.	.	3%	.	-17%	.
CCOC(=O)C1CCN(Cc2ccc(F)cc2)CC1	-5%	-3%	-2%	11%[46.1 µM]	1%	-25%
COc1ccc(NC(=S)NNc2ccc([N+](=O)[O-])cc2S(=O)(=O)Nc2ccc(C)cc2C)cc1	3%	?	1%	-39%	?	40µM*
Cc1noc(C)c1CSc1ccc2ccccc2n1	7%	-10%	-1%	-16%	-4%	79µM*
CC(C)[C@H](NC(=O)OCc1ccccc1)C(=O)NC(C=O)Cc1ccccc1 (stereo partly specified)	.	.	.	.	0%	.
N#Cc1c(-c2ccccc2)nc(SCc2nc(N)nc(N3CCCCC3)n2)[nH]c1=O	4.5µM*	6%	-1%	6.3µM*	-7%	14%
Cc1cc(C(=O)CCl)c(C)n1CCc1ccccc1	30%	?	12%	-56%	-13%	20µM*
CCN(CC)S(=O)(=O)c1ccc(O)c(NC(=O)CN2CCc3ccccc3C2)c1	13%	0%	-3%	-12%	-3%	33%
Cc1ccc(/C=C2/CNC/C(=C\c3ccc(C)cc3)C2=O)cc1	.	.	.	.	-4%	-5%
O=C(CSc1ncccn1)NC(=O)NCc1ccco1	-1%	2%	0%	8%	-12%	-8%
CCOC(=O)N1CCC(n2c(SCC(=O)N3CCCC3)nc3ccccc3c2=O)CC1	-3%[38.3 µM]	3%	-1%	-11%[46.1 µM]	-10%	8%
Cc1ccc(N2C(=O)c3ccccc3C2C(=O)c2ccc(O)cc2O)cc1 (stereo unspecified)	8%	20µM*	2%	-21%	-8%	?
Cc1cccc(CNc2cc(-c3ccc(N(C)C)cc3)ncn2)c1	?	?	2%	.	-18%	-28%
COc1ccc2[nH]cc(CCNc3nc(-c4ccc(C(=O)N(C)C)cc4)nc4ccccc34)c2c1	19%	?	0%	.	-24%	-21%
COC(=O)C1=C(C(=O)OC)[C@@H]2Nc3ccccc3[C@@]23C[C@@H](C(=O)OC)N(S(=O)(=O)c2ccc(OC)cc2)C3=N1	0%	-6%[11.4 µM]	.	.	.	-13%
C[Se]CC[C@H](N)C(=O)O	.	.	.	.	-9%	?
Cc1cc(/C=N/NC(=O)c2cccc(N(C)C)c2)c(C)n1-c1cc(C(=O)O)cc(C(=O)O)c1	8%	25µM*	-3%	5%	-28%	-6%
CCN1C(=O)/C(=C\C(=O)c2cccs2)c2cc(Br)ccc21	4%	-7%	3%	-28%	-17%	20µM*
CN(C)CCn1c(=S)[nH]c2ncccc2c1=O	2%	?	-2%	1%	-3%	50µM*
SMILES	IMPase Li inh	KDM4E inh	Epigenetic derep	NPSR antagonist	KAT2A inh	Sfp inh
N#C/C(=C\c1ccc(O)c(O)c1)S(=O)(=O)c1ccccc1	26%[38.3 µM]	25µM*	0%	-3%[46.1 µM]	?	11%
Cn1c(SCC(=O)NC2CCCC2)nc2c(c1=O)SCC2	.	.	.	.	-4%	-4%
C/C(=N\NC(=S)NC1CCCCC1)c1c(F)cccc1F	36%	-4%	-3%	1µM*	-12%	13%
N#C/C(=C(/O)COC(=O)c1ccc(C#N)cc1)c1nc2ccccc2s1	14%	1%	?	-5%	-14%	50µM*
COc1ccc2c(c1-c1c3c(cc(Br)c1OC)CCCC3)CCCC2	-5%	7%	0%	.	.	8%
O=C(O)c1cc(-c2ccc3c(c2)OCO3)nc2ccc(Br)cc12	11µM*	?	1%	6.3µM*	10%	-5%
CNC(=O)c1c(NC(=O)c2ccco2)sc2c1CCC2	.	.	.	.	-34%	-10%
C[N+](C)(C)CCN[N@@+]1(C)CCCc2ccccc21	-2%	.	.	.	.	.
N#Cc1c(N2CCOCC2)nc(-c2ccco2)c2c1CCCC2	-13%[38.3 µM]	?	0%	-10%[46.1 µM]	-8%	45µM*
CC(=O)Oc1ccc(OC(C)=O)c(SCCCCCN2CCOCC2)c1	8%[38.3 µM]	-11%	1%	?	-5%	79µM*
CN1C(=O)CC(c2ccccc2)CC1=O	.	.	.	.	1%	.
CCOC(=O)c1ccc(N2N=C(C)/C(=C/C=C/c3ccco3)C2=O)cc1	14%	-21%	1%	-4%	-13%	-2%
CC(C)CC(=O)NC(=S)Nc1ccc(S(=O)(=O)NC(C)(C)C)cc1	7%	-3%	-3%	-3%	-3%	-2%
CCOC(=O)c1cc(-c2ccccc2)n(CCC(=O)NCCc2ccc(C)cc2)c1C	.	.	-1%	.	-8%	.
Cn1c(CS/C(N)=N/N=C/c2ccccc2)c(Br)c(=O)n1-c1ccccc1	2%	-9%	-6%	4%	-16%	45µM*
COc1cc(OC)c(NC(=O)c2nn(C)c3c2COc2ccccc2-3)cc1Cl	.	.	-6%	.	-11%	.
O=C(NCCO)c1ccc2nc(-c3ccco3)c(-c3ccco3)nc2c1	27%[38.3 µM]	?	0%	-16%[46.1 µM]	-7%	10µM*
CC(=O)c1ccc(N2CCc3ccccc3C2)c([N+](=O)[O-])c1	.	-1%	0%	6%	-4%	28µM*
